Bioassay records (PubChem BioAssay)
Sampled rows, rich in hits. Any-hit rate of the full collection: about 9%.
ALDH1A1 inh: qHTS Assay for Inhibitors of Aldehyde Dehydrogenase 1 (ALDH1A1). Purified ALDH1A1, NADH fluorescence, propionaldehyde substrate. Potency, µM (highest dose often 75.3 µM), actives largely listed as inhibitors. 220,000 tested, 7.3% active
Target sequence (P00352 whole entry, looked up): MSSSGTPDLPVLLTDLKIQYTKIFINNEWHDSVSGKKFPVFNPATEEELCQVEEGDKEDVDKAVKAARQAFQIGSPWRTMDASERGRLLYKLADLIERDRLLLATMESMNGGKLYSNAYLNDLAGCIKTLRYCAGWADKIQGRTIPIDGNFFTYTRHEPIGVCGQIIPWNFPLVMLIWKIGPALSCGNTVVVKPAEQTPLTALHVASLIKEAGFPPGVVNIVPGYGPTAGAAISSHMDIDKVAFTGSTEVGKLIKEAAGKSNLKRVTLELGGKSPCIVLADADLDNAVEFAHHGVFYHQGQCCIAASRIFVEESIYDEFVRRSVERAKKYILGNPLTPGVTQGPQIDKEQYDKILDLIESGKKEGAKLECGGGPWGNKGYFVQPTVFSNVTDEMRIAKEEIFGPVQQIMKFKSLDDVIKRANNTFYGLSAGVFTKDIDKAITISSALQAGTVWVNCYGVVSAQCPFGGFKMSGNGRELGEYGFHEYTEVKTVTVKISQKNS
IMPase inh: qHTS Assay for Identifying the Cell-Membrane Permeable IMPase Inhibitors; 120,000 tested, under 10 active; Inositol monophosphatase 1 (Rattus norvegicus), P97697; inhibition (IP1 accumulation), % at 46.1 µM; CHO-M1 cells, IP1 accumulation, HTRF TR-FRET ratio; active = well fitted curve in the direction sought with a large enough effect in the signal ratio, not every such curve was filed as active; inconclusive = small, poorly fitted or top-dose-only effect, or a change in a side signal; inactive = no such curve, though single readings can be large or run the other way; the % refers to the signal ratio;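 also: cells stimulated with carbachol in lithium chloride buffer; higher means more IMPase inhibition seen as more IP1 and lower FRET ratio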
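Carbachol-driven Gq signalling in CHO-M1 cells (2000/well) generates IP1. Compounds that block IMPase raise IP1 and so reduce the FRET signal from Eu-anti-IP1 and d2-IP1 after a 10 min room-temperature lysis.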
HPGD block: qHTS Assay for Inhibitors of HPGD (15-Hydroxyprostaglandin Dehydrogenase); 15-hydroxyprostaglandin dehydrogenase [NAD(+)] (Homo sapiens), P15428; Potency, µM, most hits filed as inhibitors; purified HPGD, NADH fluorescence kinetic, PGE2 substrate; 150,000 tested, 4.3% active
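NADH formation kinetics: reaction with 30 uM PGE2 and 1 mM NAD+ (final), 20 nM enzyme, Tris-HCl pH 8 with Tween 20, after 15 min compound preincubation at room temperature. Fluorescence change, last versus first of five reads.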
Large screens that a line does not name were inactive; ! = not active in a repeat. Unless noted, calls follow the shape of the dose curve; as a rule, active = well fitted inhibition curve with a large enough effect (not every such curve was filed as active); inconclusive = small, poorly fitted or top-dose-only effect, or another doubt; inactive = no such curve, though single readings can be large or run the other way.

O=C(CSc1nnc(-c2ccccc2Cl)n1Cc1ccco1)Nc1ccc2c(c1)OCCO2	ALDH1A1 inh 10µM
C=CCn1c(SCC(=O)N2CCCC2)nc2scc(-c3cccs3)c2c1=O	ALDH1A1 inh inconclusive
Cc1cc(C)nc(N2CCC(C(=O)NCCc3ccc(Cl)cc3)CC2)n1	none (no result: IMPase inh, HPGD block)
COC1(C)CCC2OC2(C)CCC2C1CC2(C)C (stereo unspecified)	ALDH1A1 inh inconclusive (no result: IMPase inh)
O=C(CN1CCN(c2ncccn2)CC1)NCCC1=CCCCC1	none
CN(C)CC(O)CN1C(=O)NC(C)(C)C1=O (stereo unspecified)	none (no result: IMPase inh, HPGD block)
CCOC(=O)CN1C(=O)S/C(=C/c2ccc(N3CCCCC3)o2)C1=O	ALDH1A1 inh 25µM
CCN=C(NCC)SC1CC(=O)N(c2ccccc2)C1=O (stereo unspecified)	none
Cc1cn([C@H]2C[C@H](O)[C@@H](CO)O2)c(=O)[nH]c1=O	none
CCOC(=O)C1C(=O)C=C(c2ccc([N+](=O)[O-])cc2)CC1c1ccccc1 (stereo unspecified)	ALDH1A1 inh inconclusive, HPGD block inconclusive
CSc1nnc2c(n1)OC=Nc1ccccc1-2	none
COc1ccc2nc3c(c([Si](C)(C)C(C)(C)C)c2c1)Cn1c-3cccc1=O	ALDH1A1 inh 22µM, HPGD block inconclusive (no result: IMPase inh)
Cc1ccc(CSc2ncn(-c3ccccc3)n2)cc1	ALDH1A1 inh 16µM, HPGD block 20µM
O=C(CSc1nc2ccccc2c(=O)n1-c1ccc(Cl)cc1)N/N=C/C=C/c1ccccc1[N+](=O)[O-]	ALDH1A1 inh inconclusive (no result: IMPase inh)
O=C(CCN1C(=O)C2C3C=CC(C3)C2C1=O)N1CC(=O)N(CCc2ccccc2)C(=O)C1 (stereo unspecified)	ALDH1A1 inh inconclusive
Cc1c(C(=O)O)sc2ncnc(N3CCCCC3C)c12 (stereo unspecified)	IMPase inh inconclusive, HPGD block 18µM
COCCCNC(=O)CCCn1c(=O)c2ccccc2n(Cc2cccc([N+](=O)[O-])c2)c1=O	none (no result: IMPase inh, HPGD block)
CCOC(=O)C1(CCc2ccccc2)CCN(C(=O)C2CCOCC2)CC1	none (no result: IMPase inh, HPGD block)
CC1(C)CC(=O)c2cc3c(nc2C1)CC(C)(C)CC3=O	ALDH1A1 inh 7.1µM, IMPase inh inconclusive (no result: HPGD block)
CC1(C)OC2OC(C(=O)N/N=C/c3cc(Br)ccc3O)C3OC(C)(C)OC3C2O1 (stereo unspecified)	none (no result: IMPase inh)
COc1ccc(Cc2nn3c(Cn4nnc5ccccc54)nnc3s2)cc1	ALDH1A1 inh 11.2µM, HPGD block 22.4µM
NC(=O)c1ccccc1NC(=S)NC(=O)CCc1ccccc1	ALDH1A1 inh 13µM, HPGD block 28µM (no result: IMPase inh)
CCOC(=O)C1(CCc2ccccc2)CCN(C(=O)c2ccoc2)CC1	ALDH1A1 inh 25.1µM (no result: IMPase inh, HPGD block)
Cc1csc(C2=C(O)CN(c3ccc4c(c3)OCCOCCOCCOCCO4)C2=N)n1	none
Cc1ccc(NC(=O)c2scc3c2CCCC3)cc1	none (no result: IMPase inh)
COC(=O)c1ccc(OS(=O)(=O)N(C)C)cc1	none (no result: IMPase inh, HPGD block)
Cc1cc(C)c(C(N)=O)c(SCC(=O)c2ccc(Cl)cc2)n1	none
COc1ccc2nc(SCC(=O)NCC(F)(F)F)[nH]c2c1	none (no result: IMPase inh, HPGD block)
Cc1ccc(S(=O)(=O)N2CCN(C(=O)CSc3nc4ccccc4c(=O)[nH]3)CC2)cc1	ALDH1A1 inh 3.16µM
CN(C)c1ccc(C(=O)OCC(=O)NC2CCCCC2)cc1	none
CCOc1ccccc1-c1c2cc(O)c(=O)cc-2oc2cc(O)c(O)cc12	ALDH1A1 inh 20µM, IMPase inh inconclusive, HPGD block 18µM
CC(C)CC(N)C(=O)OCc1ccc([N+](=O)[O-])cc1 (stereo unspecified)	none (no result: IMPase inh, HPGD block)
O=C(CCc1nc(-c2ccccc2)no1)N1CCCC1	none
O=C(NO)c1ccccc1	none (no result: IMPase inh)
COCC(=O)N1CCC2(CC1)CN(Cc1ccccc1OC)C2	none (no result: IMPase inh)
S=c1[nH]nc(-c2cc(-c3ccccc3)n[nH]2)n1/N=C/c1ccc(Cl)c(Cl)c1	none (no result: IMPase inh, HPGD block)
Cc1ccc(SCCNC(=O)c2ccccc2C)cc1	HPGD block 16µM
Cc1onc(-c2ccccc2)c1C(=O)NC(=S)NNC(=O)c1ccncc1	ALDH1A1 inh 18µM (no result: IMPase inh)
Cc1cc(C(=O)CCl)c(C)n1-c1cccc(S(=O)(=O)N2CCOCC2)c1	ALDH1A1 inh 0.18µM (no result: IMPase inh, HPGD block)
COc1cccc(C(=O)COc2ccc3c(C)c(Cc4ccccc4)c(=O)oc3c2)c1	ALDH1A1 inh 0.63µM (no result: IMPase inh)
CCOC(=O)c1ccc(NC(=O)C(C)N2C(=O)c3ccccc3C2=O)cc1 (stereo unspecified)	ALDH1A1 inh inconclusive
COc1cccc(/C=C/C(=O)OCC(=O)c2cc(C)n(CC3CCCO3)c2C)c1OC (stereo unspecified)	ALDH1A1 inh inconclusive (no result: HPGD block)
CCc1nnc(NS(=O)(=O)c2ccc(N=Cc3c(C)[nH]n(-c4ccc(C)c(C)c4)c3=O)cc2)s1	ALDH1A1 inh 11µM, HPGD block 16µM
CC1(C)C2CCC1(C)C(NC(=O)/C=C/c1ccccc1)C2 (stereo unspecified)	none (no result: IMPase inh, HPGD block)
O=C(CC(c1ccccc1)c1ccccc1)N1CCN(c2ccccn2)CC1	none (no result: IMPase inh, HPGD block)
O=[N+]([O-])c1ccc(Cl)c(/C=N/n2c(-c3cccnc3)n[nH]c2=S)c1	ALDH1A1 inh 7.94µM, HPGD block 8.91µM
O=C1C(Cl)=C(NCC2CCCO2)C(=O)N1c1ccccc1 (stereo unspecified)	IMPase inh inconclusive (no result: HPGD block)
COc1ccc(NC(=O)/C(C#N)=C/c2cc(C)n(-c3ccc(N4CCOCC4)c([N+](=O)[O-])c3)c2C)cc1	none
CC(=O)NC1C(c2nc3ccccc3s2)=C(c2ccccc2)C(=O)N1c1ccc(C)cc1 (stereo unspecified)	ALDH1A1 inh 7.9µM
COc1ccc(C2SCCN2S(=O)(=O)c2ccc(NC(C)=O)cc2)cc1 (stereo unspecified)	none
COc1ccc(-c2csc(NC(=O)/C(N=Nc3ccccc3)=C(\C)O)n2)cc1	none (no result: IMPase inh, HPGD block)
Cc1c(Cc2ccccc2)c(=O)oc2cc(OC(=O)c3ccccc3)ccc12	ALDH1A1 inh inconclusive
Cc1ccc(NC(=O)Cc2nc(CSc3nnc(-c4ccc5c(c4)OCO5)o3)cs2)cc1	ALDH1A1 inh inconclusive, IMPase inh inconclusive
CC(C)(O)c1cc(=O)sc2nc3ccccc3n12	none
c1ccc([P+](CC[P+](c2ccccc2)(c2ccccc2)c2ccccc2)(c2ccccc2)c2ccccc2)cc1	none (no result: IMPase inh)
COc1ccc(NC(=O)COc2ccc(S(=O)(=O)NC3CCCCC3)cc2)cc1OC	none (no result: ALDH1A1 inh, HPGD block)
Cc1ccc(/C=C2/SC(=O)N(CC(=O)N3CCOCC3)C2=O)s1	none (no result: IMPase inh)
Cc1ccc(S(=O)(=O)NC(C)(C)CSc2nncn2N)cc1	none
CC1(CCc2ccccc2)NC(=S)N(c2ccc(Cl)cc2)N1 (stereo unspecified)	ALDH1A1 inh 7.1µM, HPGD block 1µM (no result: IMPase inh)
O=C1c2ccccc2C(=O)C1c1ccc2ccccc2n1	ALDH1A1 inh 25µM!
c1ccc(-n2c(SCC3CCCCO3)nnc2-c2cccs2)cc1 (stereo unspecified)	none (no result: HPGD block)
CC1=CCC(COC(=O)Nc2ccccc2)CC1 (stereo unspecified)	ALDH1A1 inh inconclusive
